Potency and outcome data for twelve compounds are collected here from PubChem BioAssay (Tox21).

A number with no mark means an inactive call. Records with an inconclusive call do not appear. Activity calls are given as the source filed them. Unless noted, calls follow the shape of the dose curve; as a rule, active = well fitted curve in the direction sought with a large enough effect in the repeat runs; inconclusive = weak or mixed curves; inactive = no such curve, though single readings can be large; an effect the other way counts as inactive or inconclusive.

A short description of assay [1]: qHTS assay to identify small molecule agonists of the estrogen receptor alpha (ER-alpha) signaling pathway in the presence of an antagonist - cell viability counter screen (AID 1259386).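 Also: series mostly up to about 92 µM; cells exposed to compounds for 22 h at 37 °C before the viability read; nearly all actives have a fitted effect of over 30% in size.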 The method in brief:
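Read-out: CellTiter-Fluor fluorescence after 1hr reagent incubation, measured in the same wells as the luciferase readout. VM7Luc4E2 cells were exposed to 15 compound concentrations with 10.0nM ICI-182,780 for 22hr at 37C.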
Background: In qHTS, concentration-response curves come from the screen itself.

Assay [2] concerns the target Progesterone receptor (Homo sapiens) (UniProt P06401). The assay is described as follows: qHTS assay to identify small molecule antagonists of the progesterone receptor (PR) signaling pathway (AID 1346795; active = well fitted inhibition curve with a large enough effect in the signal ratio in the repeat runs, not every such curve was filed as active; the % refers to the signal ratio). The method in brief:
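Inhibition of R5020-induced (1 nM final) beta-lactamase reporter signal in PR-UAS-bla HEK293T cells was scored by FRET fluorescence after overnight (16 hr) compound treatment.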

A short description of assay [3]: qHTS assay to identify small molecule antagonists of the TGF-beta/Smad signaling pathway - cell viability counter screen (AID 1346824). Also: nearly all actives have a fitted effect of over 50% in size. The method, boiled down:
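Cytotoxicity counter-screen run in the same wells as the beta-lactamase Smad reporter read: CellTiter-Glo luminescence after 30 min at room temperature. HEK 293T SBE-bla cells had 5 hr compound exposure at 37 C with TGF-beta1 (0.25 ng/mL stock).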

Assay [4] is described as follows: qHTS assay to identify small molecule agonists of the TGF-beta/Smad signaling pathway - cell viability counter screen (AID 1346829). Also: top concentration of the series differs between compounds; nearly all actives have a fitted effect of over 45% in size. The method, boiled down: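 Luminescence from CellTiter-Glo, read after a 30 min room-temperature incubation, gives cell viability of SBE-bla HEK 293T cells treated 5 hr with compounds at 37 C.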
The nature of assay [5]: qHTS assay to identify small molecule agonists of the TGF-beta/Smad signaling pathway (AID 1346859; active = well fitted activation curve with a large enough effect in the signal ratio in the repeat runs, not every such curve was filed as active; the % refers to the signal ratio; also: series mostly up to about 77 µM). The method, boiled down:
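Stable Smad binding element-beta-lactamase HEK 293T cells; 5 hr compound exposure at 37 C under 5% CO2; 2 hr room-temperature substrate step; fluorescence excited at 405 nm, collected at 460 nm and 530 nm.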

For assay [6], the target named is Thyrotropin-releasing hormone receptor (Homo sapiens) (UniProt P34981). The assay is described as follows: qHTS assay to identify small molecule antagonists of the thyrotropin-releasing hormone receptor (TRHR) signaling pathway (AID 1346877; active = well fitted inhibition curve with a large enough effect in the repeat runs, not every such curve was filed as active; also: series mostly up to about 51 µM). The method, boiled down:
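HEK293/TRHR cells, 18 h, 37 °C; Ca2+ dye 2 h; cpd 5 min RT; TRH 1 nM final; fluorescence read 3 min, 1 s intervals; 15 concs, triplicate.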

Assay [7] shares this target. The assay is described as follows: qHTS assay to identify small molecule agonists of the thyrotropin-releasing hormone receptor (TRHR) signaling pathway (AID 1346891; calls by dose curve;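 also: HEK293 cells expressing TRHR with calcium dye readout; series mostly up to about 58 µM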). The method in brief: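 In 1536-format, 1500 TRHR-Hek293 cells per well grew 18 h, took up calcium dye for 2 h at 37 °C, received compound, and were read kinetically; 15-point titrations, triplicates.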

Assay [8] can be described thus: Human pregnane X receptor (PXR) small molecule agonists, qHTS cell viability counter screen (AID 1346977). Also: nearly all actives have a fitted effect of over 50% in size. The method, boiled down: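 Readout is CellTiter-Fluor fluorescence from PXR-Luc HepG2 cells. Plated cells rested 5hr, then were treated with compounds for 24hr at 37C and 5% CO2, with reagent present during the last hour.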
The nature of assay [9]: Caspase-3/7 induction in HepG2 cells by small molecules, qHTS assay (AID 1346978). Also: nearly all actives have a fitted effect of over 15% in size. The method, boiled down: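 Caspase-3/7 induction was measured by Caspase-Glo 3/7 luminescence (30 min, room temperature) after a 17 hr compound exposure of wild-type HepG2 cells seeded at 2,000 per well and pre-incubated 5 hr.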
Assay [10] can be described thus: Caspase-3/7 induction in CHO-K1 cells by small molecules, qHTS cell viability counter screen (AID 1346979). Also: nearly all actives have a fitted effect of over 35% in size. The method in brief: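 To flag cytotoxic compounds, treated CHO-K1 wild-type cells were given CellTiter-Fluor at 16hr and read fluorescently after 1hr at 37C; the caspase-3/7 luminescence was measured in these same wells.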
Assay [11] in a line: Caspase-3/7 induction in CHO-K1 cells by small molecules, qHTS assay (AID 1346980). Also: nearly all actives have a fitted effect of over 15% in size. The method, boiled down:
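Luminescent Caspase-Glo 3/7 read (30min, room temperature) quantified apoptosis induction. Cells were wild-type CHO-K1, treated with compound for 17hr at 37 C and 5% CO2.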

Assay [12] in a line: Caspase-3/7 induction in HepG2 cells by small molecules, qHTS cell viability counter screen (AID 1346981). Also: series mostly up to about 92 µM; nearly all actives have a fitted effect of over 30% in size. The method, boiled down: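 Fluorescence read-out of live-cell protease activity (CellTiter-Fluor) after 1 hr with reagent. This was measured in the same wells as the caspase-3/7 luminescence, on HepG2 cells exposed to DMSO-dissolved compounds for 16 hr at 37 C.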
For assay [13], the target named is Nuclear receptor subfamily 1 group I member 2 (Homo sapiens) (UniProt O75469). The assay is described as follows: Human pregnane X receptor (PXR) small molecule agonists, qHTS assay (AID 1346982). Also: nearly all actives have a fitted effect of over 35% in size. Also: potency is read from the fitted curve at half-maximal effect. The method in brief:
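HepG2 PXR-Luc reporter line, 5% charcoal-stripped FBS; 5 hr pre-incubation, compound (DMSO) 24 hr at 37 C/5% CO2; ONE-Glo 30 min RT; luminescence read-out.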

In assay [14] the target is Acetylcholinesterase (Homo sapiens) (UniProt P22303). The assay is described as follows: Acetylcholinesterase (AChE) small molecule antagonists: colormetric cell-based qHTS assay (AID 1347395; calls by dose curve; also: nearly all actives have a fitted effect of over 30% in size). The method, boiled down: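 Neuroblastoma line SH-SY5Y supplied the enzyme; cells were preincubated with compound for 30 min at 37 C and 5% CO2. Acetylthiocholine with DTNB was then added for 90 min at 37 C, and thiocholine was measured by colour.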
Sequence of Acetylcholinesterase (Homo sapiens) (P22303 whole entry, looked up): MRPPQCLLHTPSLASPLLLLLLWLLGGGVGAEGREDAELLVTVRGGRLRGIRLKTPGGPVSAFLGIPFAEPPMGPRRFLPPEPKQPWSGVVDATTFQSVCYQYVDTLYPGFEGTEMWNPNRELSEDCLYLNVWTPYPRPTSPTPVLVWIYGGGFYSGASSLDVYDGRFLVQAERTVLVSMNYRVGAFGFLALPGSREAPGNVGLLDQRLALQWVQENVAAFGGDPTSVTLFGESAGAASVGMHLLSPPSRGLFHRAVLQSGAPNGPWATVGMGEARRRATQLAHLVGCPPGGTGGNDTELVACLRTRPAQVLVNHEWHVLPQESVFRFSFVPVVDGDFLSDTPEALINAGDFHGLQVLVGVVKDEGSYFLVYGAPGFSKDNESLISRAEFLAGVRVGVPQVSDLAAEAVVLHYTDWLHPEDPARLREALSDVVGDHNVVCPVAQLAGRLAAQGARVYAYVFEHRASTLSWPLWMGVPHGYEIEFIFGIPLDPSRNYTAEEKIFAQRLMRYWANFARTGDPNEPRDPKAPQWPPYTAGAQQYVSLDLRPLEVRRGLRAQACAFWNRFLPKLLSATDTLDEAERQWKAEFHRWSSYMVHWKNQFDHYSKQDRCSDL

For assay [15], the target named is Progesterone receptor (Homo sapiens) (UniProt P06401). The assay is described as follows: qHTS assay to identify small molecule agonists of the progesterone receptor (PR) signaling pathway (AID 1346784; calls by dose curve; also: nearly all actives have a fitted effect of over 30% in size). The method in brief:
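Using charcoal-stripped serum (2%) to limit endogenous steroids, PR-UAS-bla HEK 293T cells received compounds for 16 hr at 37C after 6 hr plating; beta-lactamase FRET fluorescence was recorded following 2 hr substrate loading at room temperature.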

Assay [16] in a line: qHTS assay to identify small molecule antagonists of the progesterone receptor (PR) signaling pathway - cell viability counter screen (AID 1346798). Also: nearly all actives have a fitted effect of over 50% in size. Also: potency is read from the fitted curve at half-maximal effect. The method in brief:
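ATP content as viability readout: CellTiter-Glo luminescence, 30 min room temperature, in PR-UAS-bla HEK293T cells after 16 hr compound/R5020 treatment at 37C and 5% CO2.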

Assay [17] in a line: qHTS assay to identify small molecule agonists of the progesterone receptor (PR) signaling pathway - cell viability counter screen (AID 1346799; calls by dose curve; also: nearly all actives have a fitted effect of over 45% in size). The method in brief:
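Cytotoxicity in PR-bla HEK293T cells: 16 h compound, 37C; CellTiter-Glo added post-FRET read; luminescence after 30 min RT.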

Sequence of Thyrotropin-releasing hormone receptor (Homo sapiens) (P34981 whole entry, looked up): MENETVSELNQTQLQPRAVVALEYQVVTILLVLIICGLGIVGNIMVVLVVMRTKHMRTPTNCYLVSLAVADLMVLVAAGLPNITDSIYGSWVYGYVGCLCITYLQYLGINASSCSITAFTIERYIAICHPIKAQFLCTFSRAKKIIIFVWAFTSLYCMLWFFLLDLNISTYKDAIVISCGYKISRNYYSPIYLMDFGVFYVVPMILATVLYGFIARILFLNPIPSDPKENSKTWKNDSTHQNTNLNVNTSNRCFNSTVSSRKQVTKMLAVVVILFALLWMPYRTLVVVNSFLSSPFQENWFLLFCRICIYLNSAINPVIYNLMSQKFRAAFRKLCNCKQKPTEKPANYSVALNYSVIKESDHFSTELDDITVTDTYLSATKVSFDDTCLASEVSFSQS
Sequence of Nuclear receptor subfamily 1 group I member 2 (Homo sapiens) (O75469 whole entry, looked up): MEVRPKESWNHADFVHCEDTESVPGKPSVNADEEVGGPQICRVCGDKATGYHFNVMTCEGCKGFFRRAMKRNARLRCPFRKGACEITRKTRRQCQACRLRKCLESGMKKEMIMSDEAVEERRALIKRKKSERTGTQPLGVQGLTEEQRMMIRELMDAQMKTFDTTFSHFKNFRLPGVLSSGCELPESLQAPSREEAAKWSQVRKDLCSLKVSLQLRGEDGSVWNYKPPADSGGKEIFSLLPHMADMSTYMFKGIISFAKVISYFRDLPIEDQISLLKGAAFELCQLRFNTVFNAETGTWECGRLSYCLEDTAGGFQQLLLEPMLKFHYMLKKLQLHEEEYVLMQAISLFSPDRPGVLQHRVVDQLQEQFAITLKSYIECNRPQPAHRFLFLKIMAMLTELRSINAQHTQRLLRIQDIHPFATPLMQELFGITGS
Sequence of Progesterone receptor (Homo sapiens) (P06401 whole entry, looked up): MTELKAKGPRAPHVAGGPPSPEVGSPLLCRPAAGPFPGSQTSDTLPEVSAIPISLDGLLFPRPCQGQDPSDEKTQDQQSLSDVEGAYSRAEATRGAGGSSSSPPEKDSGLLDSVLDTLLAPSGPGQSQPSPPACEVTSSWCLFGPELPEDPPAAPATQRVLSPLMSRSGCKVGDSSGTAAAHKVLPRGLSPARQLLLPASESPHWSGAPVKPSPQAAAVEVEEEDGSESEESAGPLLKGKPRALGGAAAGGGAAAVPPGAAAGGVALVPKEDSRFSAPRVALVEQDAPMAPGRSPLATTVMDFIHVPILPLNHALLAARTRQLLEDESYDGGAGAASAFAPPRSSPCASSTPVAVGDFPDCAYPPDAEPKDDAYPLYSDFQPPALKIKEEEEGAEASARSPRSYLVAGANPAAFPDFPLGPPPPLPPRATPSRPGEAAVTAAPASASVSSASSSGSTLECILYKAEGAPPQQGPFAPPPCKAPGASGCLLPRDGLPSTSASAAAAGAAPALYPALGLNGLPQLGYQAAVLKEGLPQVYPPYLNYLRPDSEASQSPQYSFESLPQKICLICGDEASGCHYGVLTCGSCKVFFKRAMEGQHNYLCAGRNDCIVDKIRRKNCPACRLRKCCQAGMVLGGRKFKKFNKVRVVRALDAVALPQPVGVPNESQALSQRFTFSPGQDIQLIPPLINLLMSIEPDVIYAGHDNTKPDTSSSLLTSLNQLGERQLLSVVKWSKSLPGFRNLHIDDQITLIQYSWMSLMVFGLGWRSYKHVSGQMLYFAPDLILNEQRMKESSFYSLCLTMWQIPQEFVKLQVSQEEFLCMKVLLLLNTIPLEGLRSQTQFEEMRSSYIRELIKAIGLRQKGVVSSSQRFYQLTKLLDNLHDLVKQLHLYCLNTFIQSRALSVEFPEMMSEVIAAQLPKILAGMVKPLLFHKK

With `CCC1(c2ccccc2)C(=O)N=C(O)NC1=O` (configuration not stated), the Potency result in [1], in [2], in assay [3], in [8], in assay [9] and in [10] was “inactive” throughout. For the same compound, the Potency result in assay [11], in assay [12] and in [14] was “inactive” each time. For the same compound, the result in assay [4], in assay [5], in [6] and in assay [7] was inactive. Moreover, the Potency in assay [13] is 53 µM (active).

On to `c1ccc(N2CCNCC2)cc1`, for which the Potency entry in [1], in [15], in assay [16], in [3], in assay [8] and in assay [9] was “inactive” throughout. Besides, the Potency entry in assay [10], in assay [11], in assay [12], in [13] and in [14] was “inactive” throughout. Besides, the compound was called inactive in assay [4], in assay [5] and in assay [7].

Turning to `Oc1c(Cl)cccc1Cl`, the Potency entry in assay [1], in assay [2], in assay [16], in assay [17], in assay [3] and in assay [8] was “inactive” each time. For the same compound, the Potency entry in assay [9], in assay [10], in [12], in assay [13] and in [14] was “inactive” throughout. Further, the result in [4], in [5], in [6] and in assay [7] was inactive.

As to `Fc1ccc(C2(Cn3cncn3)OC2c2ccccc2Cl)cc1` (configuration not stated), the Potency result in assay [1], in assay [15], in assay [16], in assay [3], in assay [9] and in assay [11] was “inactive” in each case. Also, in assay [14], the Potency result was “inactive”. Moreover, the result in assay [4], in assay [5] and in assay [6] was inactive.

With `CCC(=O)C(CCN(C)C)(c1ccccc1)c1ccccc1`, the Potency result in assay [1], in assay [2], in assay [16], in assay [17], in [3] and in assay [9] was “inactive” throughout. The Potency result in [10], in assay [11], in assay [12] and in assay [14] was “inactive” in each case. Moreover, the compound was called inactive in [4], in assay [5] and in assay [6]. Besides, in assay [13], the Potency is 16.8 µM (active).

Turning to `CC(Oc1ccc(Oc2ncc(C(F)(F)F)cc2Cl)cc1)C(=O)O` (configuration not stated), the Potency entry in [1], in assay [15], in [3], in [8], in assay [9] and in assay [10] was “inactive” each time. Besides, the Potency result in [11], in assay [13] and in assay [14] was “inactive” throughout. Also, in [16], the Potency is 7.7 µM (active). The compound was classed as inactive in [5].

`CN/C(=N\[N+](=O)[O-])NCC1CCOC1` (configuration not stated): the Potency entry in [1], in assay [16], in assay [17], in [3], in [8] and in [9] was “inactive” each time. Also, the Potency result in assay [10], in assay [11] and in assay [12] was “inactive” each time. Moreover, the result in assay [4], in [5], in [6] and in [7] was inactive.

Turning to `CN(N=O)C(N)=O`, the Potency result in assay [1], in [15], in assay [17], in [3], in assay [8] and in assay [9] was “inactive” in each case. Further, the Potency entry in [10], in assay [11], in assay [12], in assay [13] and in [14] was “inactive” each time. The call in assay [4], in assay [5], in [6] and in assay [7] was inactive.

Turning to `CNC(=O)Oc1ccccc1C1OCCO1`, the Potency entry in assay [1], in assay [2], in assay [16], in assay [3], in assay [8] and in assay [9] was “inactive” throughout. Besides, the Potency result in assay [10], in assay [11] and in assay [14] was “inactive” each time. The compound was called inactive in assay [4], in assay [5] and in [6].

`COC(=O)c1c(C(F)F)nc(C(F)(F)F)c(C2=NCCS2)c1CC(C)C`: the Potency result in [1], in [15], in assay [16], in [17], in [3] and in assay [8] was “inactive” each time. The Potency entry in assay [9], in [10], in assay [11], in assay [12] and in assay [14] was “inactive” throughout. For the same compound, the compound was classed as inactive in assay [5] and in assay [6]. Also, in assay [13], the Potency is 0.77 µM (active).

For `COP(=S)(OC)Oc1c(Cl)cc(C)cc1Cl`, the Potency entry in [1], in [15], in assay [3], in assay [8], in assay [9] and in assay [10] was “inactive” throughout. Further, the Potency entry in assay [12] and in [14] was “inactive” in each case. In addition, the call in assay [4], in assay [5], in [6] and in assay [7] was inactive. In [13], the Potency is 24.3 µM (active).

With `COC(C)(C)C`, the Potency entry in [1], in assay [2], in [16], in assay [3], in [8] and in assay [9] was “inactive” throughout. Moreover, the Potency entry in assay [10], in assay [11], in [13] and in assay [14] was “inactive” throughout. In addition, the result in assay [4] and in assay [5] was inactive.
